This note sets out measurements from PubChem BioAssay (NCATS).

Inconclusive results are not listed. Active and inactive are the calls of the source. Calls follow the shape of the dose curve; as a rule, active = well fitted inhibition curve with a large enough effect; inconclusive = small, poorly fitted or top-dose-only effect; inactive = flat fitted curve, though single readings scatter.

What all share (experiment): qHTS profiling for inhibitors of Plasmodium falciparum proliferation (AID 504749); also: nearly all actives have a fitted effect of over 60% in size
What all share (conditions): P. falciparum in erythrocytes, SYBR Green DNA, 72 h; series mostly up to 28.7 µM

The subject of one assay is CP237. In a few lines:
(§1)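 Parasite proliferation within erythrocytes, 72 h exposure. Endpoint: SYBR Green I fluorescence after overnight lysis at room temperature. Controls: 0.29 uM artemisinin, DMSO.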

The next assay deals with CP247. In a few lines:
as §1

The next assay deals with CP252. In a few lines: as §1
The subject of a further assay is CP256. In outline: as §1
The test system of the next assay is CP260. In outline: as §1
The next assay concerns CP262. In outline: as §1
The next assay deals with CP266. In a few lines:
as §1

The test system of another assay is CP268. In a few lines: as §1
The next assay deals with CP269. In outline: as §1
In another assay the test system is CP286. In a few lines: as §1
A further assay relates to CP291. In outline:
as §1

A further assay has as its system CP297. In a few lines:
as §1

Another assay deals with CP305. In a few lines:
as §1

A further assay deals with CP315. In outline:
as §1

A further assay concerns CP325. In outline:
as §1

The subject of the next assay is CP329. In outline: as §1
Another assay deals with CP335. In a few lines:
as §1

Another assay deals with CP238. In a few lines:
as §1

In another assay the test system is CP250. In outline:
as §1

A further assay deals with CP265. In a few lines:
as §1
Potency is read from the fitted curve at half-maximal effect.

Consider `COc1cc2c(cc1OC)C(=O)C(CC1CCN(Cc3ccccc3)CC1)C2` (centres undefined), for which the Potency entry in the assay with CP237, with CP247, with CP252, in the assay with CP256, in the assay with CP260 and with CP262 was “inactive” each time. Also, the Potency result in the assay on CP266, with CP268, with CP269, with CP286, in the assay on CP291 and with CP297 was “inactive” in each case. Also, the Potency result in the assay on CP305, in the assay on CP315, in the assay on CP325, in the assay on CP329 and in the assay on CP335 was “inactive” in each case.
Turning to `Cc1c(C)n(CCN(C)C)c2ccc(C(=O)OCCN(C)C)cc12`, the Potency in the assay on CP237 is 11.2 µM (active). The Potency entry in the assay with CP238, with CP247, with CP250, in the assay on CP252, in the assay on CP256 and in the assay on CP262 was “inactive” in each case. The Potency result in the assay with CP265, with CP266, in the assay with CP268, with CP269, with CP286 and in the assay with CP291 was “inactive” in each case. In addition, the Potency result in the assay with CP297, with CP305, with CP315, in the assay with CP325, in the assay on CP329 and in the assay on CP335 was “inactive” each time.
For the compound `CCCCOc1cc(C(=O)NCCN(CC)CC)c2ccccc2n1`, the Potency result in the assay on CP237, with CP238, with CP247, in the assay on CP250, in the assay with CP252 and with CP256 was “inactive” throughout. Moreover, the Potency result with CP260, in the assay with CP265, with CP268, with CP269, with CP286 and in the assay on CP291 was “inactive” in each case. Further, the Potency result in the assay on CP297, with CP305, in the assay on CP315, in the assay with CP325, in the assay with CP329 and in the assay on CP335 was “inactive” throughout.
On to `CCOC(=O)COc1ccc2c(C)c(CCN(CC)CC)c(=O)oc2c1Cl`, for which the Potency result in the assay on CP237, in the assay with CP247, in the assay with CP250, in the assay on CP260, in the assay with CP262 and in the assay on CP266 was “inactive” each time. In addition, the Potency entry with CP268, with CP269, in the assay on CP286, in the assay on CP291, in the assay with CP297 and with CP305 was “inactive” in each case. In addition, the Potency entry with CP315, in the assay with CP325, in the assay with CP329 and in the assay with CP335 was “inactive” in each case.
On to `CCN(CC)CCOc1ccc(C(O)(Cc2ccc(Cl)cc2)c2ccc(C)cc2)cc1` (centres undefined), for which the Potency with CP237 is 7.94 µM (active); in the assay on CP247, 10 µM (active); in the assay with CP260 it was 11.2 µM (active); in the assay on CP268 it was 19 µM (active); in the assay on CP269, 15.1 µM (active); with CP286, 10 µM (active). Besides, the results for the Potency in the assay on CP291, in the assay with CP297 and with CP335 were 13.5 µM (active), 16.9 µM (active) and 12 µM (active), respectively.
Take `CN1CCN(CCCN2c3ccccc3Sc3ccc(S(=O)(=O)N(C)C)cc32)CC1`: the figures for the Potency in the assay on CP237 and in the assay with CP265 were 3.98 µM (active) and 3.55 µM (active), respectively. Further, the Potency entry in the assay on CP252, with CP262, in the assay with CP266, in the assay with CP315 and with CP329 was “inactive” in each case.
Consider `COC(=O)[C@H]1[C@H]2C[C@H]3c4[nH]c5ccccc5c4CCN3C[C@H]2CC[C@@H]1O`, for which the Potency result in the assay with CP262, in the assay with CP266, with CP268, in the assay with CP269, with CP291 and in the assay on CP297 was “inactive” throughout. Moreover, the Potency entry in the assay on CP305, with CP315, in the assay with CP325, with CP329 and in the assay with CP335 was “inactive” each time.
Regarding `O=C(CCCN1CCC(O)(c2ccc(Br)cc2)CC1)c1ccc(F)cc1`, the Potency entry with CP256, with CP262, with CP266 and with CP297 was “inactive” throughout. In addition, the Potency in the assay with CP260 was 3.55 µM (active).
In the case of `O=C(Nc1ccc(Oc2ccc(Cl)cc2)c(Cl)c1)c1cc(I)cc(I)c1O`, the Potency result in the assay on CP238, in the assay on CP256, in the assay with CP262, with CP266, in the assay on CP268 and with CP269 was “inactive” each time. The Potency entry in the assay with CP286, in the assay on CP291, with CP297, in the assay on CP305, in the assay with CP315 and in the assay on CP325 was “inactive” each time. The Potency entry in the assay on CP329 and with CP335 was “inactive” each time.
On to `Clc1ccc2c(c1)CCc1cccnc1C2=C1CCNCC1`, for which the Potency result in the assay with CP247, in the assay on CP250 and in the assay on CP256 was “inactive” throughout. Moreover, the Potency in the assay with CP286 is 10 µM (active).
Turning to `CCN1CCN(c2cc3c(cc2F)c(=O)c(C(=O)O)cn3C2CC2)CC1`, the Potency entry with CP238, in the assay on CP247, in the assay with CP250, in the assay with CP252, in the assay on CP256 and with CP262 was “inactive” throughout. The Potency entry with CP265, in the assay with CP266, in the assay on CP268, in the assay with CP269, in the assay on CP291 and in the assay on CP297 was “inactive” each time. Besides, the Potency result in the assay with CP315, in the assay on CP325 and in the assay with CP329 was “inactive” throughout.
`CN(C)CC/C=C1\c2ccccc2Sc2ccc(Cl)cc21`: the Potency result in the assay on CP250, with CP262, in the assay with CP266, in the assay on CP268, with CP297 and in the assay with CP305 was “inactive” each time. For the same compound, the Potency result in the assay on CP315 and in the assay with CP329 was “inactive” throughout. In addition, the Potency is 8.91 µM (active) in the assay on CP260 and 11.2 µM (active) in the assay on CP286.
Regarding `NC(CS)C(=O)O` (centres undefined), in the assay on CP260, the Potency was 8.91 µM (active). The Potency result in the assay on CP262, in the assay on CP315 and in the assay on CP329 was “inactive” in each case.
For the compound `CC(C)N=C(N)/N=C(\N)Nc1ccc(Cl)cc1`, the Potency result in the assay with CP238, in the assay with CP266 and in the assay on CP268 was “inactive” each time. Moreover, the Potency was 708 nM (active) in the assay on CP256 and 2.28 µM (active) in the assay with CP262.
